The values below come from PubChem BioAssay (NCATS).

Unmarked numbers belong to inactive results. Inconclusive results are not listed. Active and inactive are the calls of the source. Unless noted, calls follow the shape of the dose curve; as a rule, active = well fitted curve in the direction sought with a large enough effect; inconclusive = small, poorly fitted or top-dose-only effect, or another doubt; inactive = no such curve, though single readings can be large; an effect the other way counts as inactive or inconclusive.

Assay [1] is described as follows: Cell Viability - BJ (AID 421; calls by dose curve;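 also: potency is read from the fitted curve at half-maximal effect; cells exposed to compound for 40 hours at 37 °C before readout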). The note with it: BJ fibroblast viability, qHTS. Summed up: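 Normal human BJ foreskin fibroblasts, 1500/well in complete medium, treated 40 hr at 37 °C. Cellular ATP by CellTiter-Glo luminescence; normalized to DMSO and 100 uM tamoxifen, AC50 from Hill fit.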
For orientation: qHTS replaces the single test concentration by a dilution series.

Assay [2] can be described thus: Cell Viability - Jurkat (AID 426;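 active = dose-dependent loss of cell ATP signal giving a full or clear fitted curve, ranked by lower potency value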; also: potency is read from the fitted curve at half-maximal effect). To be noted: qHTS. A digest of the protocol: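 Cytotoxicity was scored as loss of cellular ATP, measured by luciferase-based luminescence, in Jurkat clone E6-1 cells after 40 h compound treatment; tamoxifen and doxorubicin served as positive controls.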
A short description of assay [3]: Cell Viability - Hek293 (AID 427;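 active = compounds whose dose-response curve shows a full or clear partial loss of cell viability, called from curve shape rather than a numeric limit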;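 also: potency is read from the fitted curve at half-maximal effect; cells exposed to compound for 40 hours at 37 °C before reading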). To be noted: qHTS. A digest of the protocol:
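HEK293 cells in complete medium were exposed to compound for 40 hr at 37 °C, then cellular ATP was read by CellTiter-Glo luminescence. Data were normalized to DMSO (basal) and 100 uM tamoxifen (100% inhibition), and AC50 came from Hill fits.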

Assay [4] can be described thus: Cell Viability - HepG2 (AID 433; calls by dose curve; also: potency is read from the fitted curve at half-maximal effect). To be noted: qHTS. A digest of the protocol:
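Cytotoxicity read as ATP loss (CellTiter-Glo luminescence) after 40 hr compound exposure of HepG2, 1500 cells/well, 37 °C. AC50 by Hill equation; 0% set by DMSO, 100% inhibition by 100 uM tamoxifen.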

Assay [5] can be described thus: Cell Viability - MRC5 (AID 434; calls by dose curve;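 also: potency is read from the fitted curve at half-maximal effect; potency reflects cytotoxicity seen as loss of intracellular ATP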). The note with it: MRC5 lung fibroblast viability, qHTS. A digest of the protocol: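 AC50 values come from Hill-equation fits of intracellular ATP loss, measured by CellTiter-Glo luminescence. Normal lung fibroblasts (MRC5) had 40 hr compound treatment at 37 C, normalized between DMSO and 100 uM tamoxifen.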
Assay [6] in a line: Cell Viability - SK-N-SH (AID 435; calls by dose curve; also: potency is read from the fitted curve at half-maximal effect). To be noted: SK-N-SH neuroblastoma cell viability qHTS. Summed up: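 qHTS cytotoxicity: CellTiter-Glo ATP luminescence after 40 h compound exposure of human neuroblastoma SK-N-SH cells at 37 °C. AC50 derived by Hill-equation fitting, with DMSO as basal and 100 uM tamoxifen as full inhibition.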
The target of assay [7] is Mitogen-activated protein kinase 10 (Mus musculus) (UniProt Q61831). The assay is described as follows: JNK3 AlphaScreen Assay (AID 530; active = well fitted curve in either direction with a large enough effect, not every such curve was filed as active;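 also: kinase came from lysate of stimulated human HepG2 cells; signal reports phosphorylation of biotinylated GST-cJun 1-79 at Ser73 with 10 µM ATP; % is scaled to controls: 0 for no effect and ±100 for the full control effect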). The note with it: JNK3 lysate, c-Jun phosphorylation; series mostly up to 57.1 µM. Summed up: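 Kinase buffer: 20 mM Tris-HCl pH 7.6, 10 mM MgCl2, 1 mM DTT, 0.1 mM Na3VO4, 0.01% Tween-20; ATP 10 uM. Substrate biotin-GST-cJun(1-79), enzyme from activated HepG2 lysates. Detection by Ser73 phospho-antibody AlphaScreen.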

A short description of assay [8]: Cell Viability - N2a (AID 540).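 Also: plate controls were DMSO alone for no effect and tamoxifen control for full effect; nearly all actives have a fitted effect of over 45% in size.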 The note with it: N2a mouse neuroblastoma cell viability; activity change, negative = cytotoxicity: at 92.2 µM (top of the series). A digest of the protocol: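 In this qHTS cytotoxicity screen, ATP-dependent luciferase luminescence reports viable N2a cells after a 40 hr compound exposure in complete culture medium. Potencies are AC50 values from standard Hill equation fits.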

The nature of assay [9]: Cell Viability - NIH 3T3 (AID 541).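 Also: plate controls were DMSO alone for no effect and tamoxifen positive control for full effect; nearly all actives have a fitted effect of over 25% in size.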 The note with it: NIH 3T3 cell viability, qHTS; activity change, negative = cytotoxicity: at 92.2 µM (top of the series). A digest of the protocol:
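In this cytotoxicity screen, acute toxicity is scored as an ATP drop measured by CellTiter-Glo in NIH 3T3 fibroblasts following a 40 hr, 37 °C incubation with compound.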

Assay [10] is described as follows: Cell Viability - HUV-EC-C (AID 542). Also: % is scaled to controls: 0 for no effect and ±100 for the full control effect; nearly all actives have a fitted effect of over 35% in size. The note with it: HUV-EC-C endothelial cell viability, qHTS; series mostly up to 92.2 µM. Summed up: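 Concentration-dependent ATP loss in HUV-EC-C cells is the measure. Exposure lasts 40 hr at 37 °C; luminescence follows CellTiter-Glo addition, and Hill fits give AC50.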
A short description of assay [11]: Cell Viability - H-4-II-E (AID 543). Also: % is scaled to controls: 0 for no effect and ±100 for the full control effect; nearly all actives have a fitted effect of over 35% in size. To be noted: H-4-II-E rat hepatoma viability; series mostly up to 92.2 µM. A digest of the protocol:
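AC50 from Hill-modelled qHTS concentration-response curves. H-4-II-E rat hepatoma cells in complete medium, 40 hr exposure at 37 °C, viability by CellTiter-Glo ATP luminescence.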

Assay [12] is described as follows: Cell Viability - SH-SY5Y (AID 544). Also: nearly all actives have a fitted effect of over 55% in size. To be noted: SH-SY5Y neuroblastoma cell viability; viability change, negative = cytotoxic: at 92.2 µM (top of the series). Summed up: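 Quantitative HTS in SH-SY5Y neuroblastoma cells, 40 hr treatment at 37 °C, ATP content by luciferase luminescence; AC50 from Hill fits.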
The nature of assay [13]: Cell Viability - Renal Proximal Tubule (AID 545). Also: nearly all actives have a fitted effect of over 40% in size. The note with it: renal proximal tubule cells viability, primary cells of rat origin; series mostly up to 91.7 µM. A digest of the protocol:
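Viability taken as intracellular ATP (CellTiter-Glo luminescence) after 40 hr, 37 °C compound treatment of primary proximal tubule cells from rat kidney, 1000 cells/well; Hill-equation fits of qHTS concentration-response data gave AC50.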

The nature of assay [14]: Cellular Toxicity (caspase-3) HepG2 (AID 654).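 Also: cells exposed to compound for 16 hours before reading; 0% = DMSO alone and 100% = caspase signal from 100 µM tamoxifen.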 To be noted: HepG2 caspase-3 activation, luminescence; series mostly up to 92.2 µM. Summed up: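 Concentration-response AC50 values reflect caspase-3/7 induction in HepG2 cells after 16 hours of compound exposure, quantified by luminescence from liberated aminoluciferin and referenced to 100 uM tamoxifen as full stimulation.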

The nature of assay [15]: Cellular Toxicity (caspase-3) Jurkat (AID 655).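 Also: cells exposed to compound for 16 h at 37 °C before reading.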 To be noted: Jurkat caspase-3 activation, luminescence; caspase-3 activation: at 92.2 µM (top of the series), DMSO = 0%, tamoxifen = 100%. Summed up: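 Luminescent Caspase-Glo 3/7 read-out (20 min, room temperature) after 16 h compound treatment at 37 C of 5000 Jurkat cells per well. AC50 derived by Hill-equation fitting, scaled between DMSO basal and 100 uM tamoxifen stimulation.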

The nature of assay [16]: Cellular Toxicity (caspase-3) HUV-EC-C (AID 656). The note with it: HUV-EC-C cells, caspase-3 activation (apoptosis), vehicle = 0, 100 µM tamoxifen = 100%; series mostly up to 92.2 µM. Summed up:
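Luminescent Caspase-Glo 3/7 readout after 16 h, 37 °C compound exposure of HUV-EC-C endothelial cells, 1000 per well, complete medium. AC50 derived by Hill fitting, with DMSO as baseline and 100 uM tamoxifen as full activation.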

The nature of assay [17]: Cellular Toxicity (caspase-3) BJ (AID 658). To be noted: BJ fibroblasts, luminescence, normalized: DMSO 0%, staurosporine 100%; series mostly up to 91.7 µM. A digest of the protocol: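 Caspase-Glo 3/7 luminescence, read 1 hr after reagent at room temperature, in normal BJ fibroblasts exposed 16 hours at 37 °C. AC50 values from Hill-equation concentration-response, scaled between DMSO basal and 10 uM staurosporine as 100%.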

Assay [18] is described as follows: Cellular Toxicity (caspase-3) MRC-5 (AID 659). The note with it: MRC-5 cells, luminescence, normalized: DMSO 0%, 10 µM staurosporine 100%; series mostly up to 91.7 µM. A digest of the protocol:
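Luminescent Caspase-Glo 3/7 read-out (1 h, room temperature) after a 16 h, 37 °C compound exposure of MRC-5 lung fibroblasts at 1500 cells/well. Concentration-response AC50 from Hill equation; 0% DMSO, 100% 10 uM staurosporine.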

A short description of assay [19]: Cell Viability - Mesenchymal (AID 546).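 Also: cells exposed to compound for 40 hours before reading.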 To be noted: mesenchymal cells viability, qHTS; series mostly up to 91.7 µM. A digest of the protocol: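 CellTiter-Glo luminescence (intracellular ATP, 20 min room temperature) after 40 hr compound exposure at 37 °C of 1000 glomerulus-derived human kidney mesenchymal cells/well; AC50 values obtained by fitting qHTS concentration-response data to the Hill equation.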

Assay [20] in a line: Cellular Toxicity (caspase-3) SHSY5Y (AID 657). To be noted: SH-SY5Y caspase-3 activation, DMSO zero, 10 µM staurosporine = 100%; series mostly up to 91.7 µM. Summed up:
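Luminescent Caspase-Glo 3/7 read-out, 1 hr room temperature, follows 16 hours of compound treatment of SH-SY5Y cells at 37 °C. Normalization: DMSO basal, 10 uM staurosporine as 100%; AC50 values from Hill-equation concentration-response fits.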

For `CC(C)(C)c1ccc(OCC2CO2)cc1` (stereo not drawn), the Potency in [1], in assay [2], in assay [3], in assay [4], in assay [5] and in assay [6] was > 92 µM each time. The outcome in assay [7], in assay [16], in [17] and in [18] was inactive. The activity change, negative = cytotoxicity in assay [8] is -14.9%. Besides, the Potency entry in [9], in assay [10], in assay [11], in [12], in assay [13] and in assay [14] was “inactive” in each case. Besides, the caspase-3 activation in assay [15] was 15.6%.

For the molecule `NC(N)=S`, the Potency in assay [1], in assay [2], in [3], in assay [4], in assay [5] and in assay [6] was > 92 µM throughout. The molecule was classed as inactive in assay [7], in [16], in assay [20] and in [18]. Further, the activity change, negative = cytotoxicity in [8] was 7.78%. Also, the Potency result in [9], in [10], in [11], in [12], in assay [13] and in assay [19] was “inactive” each time. For the same molecule, the caspase-3 activation in assay [15] is 0.321%.

In the case of `O=C(O)c1ccccc1[N+](=O)[O-]`, the Potency in assay [1], in assay [2], in [3], in assay [4], in [5] and in assay [6] was > 92 µM throughout. Also, the molecule was classed as inactive in [7], in assay [16], in [20], in assay [17] and in assay [18]. For the same molecule, the activity change, negative = cytotoxicity in assay [8] was 4.07%. Besides, the Potency entry in assay [9], in [10], in assay [11], in assay [12], in assay [13] and in assay [19] was “inactive” in each case. In assay [15], the caspase-3 activation was -0.644%.

As for `CC(=O)Nc1ccc(C)cc1`, the Potency in assay [1], in assay [2], in [3], in assay [4], in assay [5] and in assay [6] was > 92 µM each time. Also, the molecule was classed as inactive in assay [7], in assay [16], in assay [20], in assay [17] and in assay [18]. Besides, the activity change, negative = cytotoxicity in assay [8] is -10.4%. For the same molecule, the Potency result in assay [9], in assay [10], in assay [11], in assay [12], in assay [13] and in [14] was “inactive” throughout. Moreover, in assay [15], the caspase-3 activation is 1.97%.

In the case of `CCOc1cc(OCC)c(C(C)=O)cc1OCC`, the Potency in [1], in assay [2], in assay [3], in assay [4], in [5] and in assay [6] was > 92 µM throughout. Moreover, the result in assay [7], in assay [16], in assay [20], in [17] and in assay [18] was inactive. In addition, in assay [8], the activity change, negative = cytotoxicity is -7.23%. For the same molecule, the Potency result in assay [9], in assay [10], in assay [11], in [12], in [13] and in [14] was “inactive” each time. Besides, in assay [15], the caspase-3 activation is -0.274%.

`CCC1CO1` (stereo not drawn): the Potency in assay [1], in assay [2], in [3], in assay [4], in [5] and in assay [6] was > 92 µM in each case. The molecule was called inactive in assay [7], in [16], in assay [20], in [17] and in assay [18]. Besides, in assay [8], the activity change, negative = cytotoxicity was -4.66%. The Potency result in assay [9], in assay [10], in assay [11], in [12], in assay [13] and in assay [19] was “inactive” in each case. Moreover, in assay [15], the caspase-3 activation is 1.29%.

As to `C=C(C)C(=O)OCCCCCC`, the Potency in assay [1], in assay [2], in assay [3], in [4], in assay [5] and in assay [6] was > 92 µM in each case. In addition, the molecule was called inactive in [7], in [16], in assay [20], in assay [17] and in assay [18]. Also, the activity change, negative = cytotoxicity in assay [8] is -2.36%. Also, the Potency result in assay [9], in assay [10], in assay [11], in assay [12], in [13] and in assay [19] was “inactive” in each case. Also, the caspase-3 activation in [15] was 2.29%.

For the molecule `Cc1ccc2c(c1[N+](=O)[O-])C(=O)c1ccccc1C2=O`, the Potency in assay [1] was > 92 µM; in [2], > 92 µM; in assay [3], 0.351 µM (active); in assay [4], > 92 µM; in assay [5], > 92 µM; in assay [6], > 92 µM. Moreover, the outcome in assay [7], in [16], in assay [17] and in assay [18] was inactive. Besides, the activity change, negative = cytotoxicity in [8] is 3.24%. Moreover, the Potency result in assay [9], in assay [10], in [11], in assay [12] and in assay [13] was “inactive” throughout. In addition, the caspase-3 activation in assay [15] was -1.22%.
